Test results as given in PubChem BioAssay (NCI).
This is part of a sample that, as a whole, favours compounds with a hit. Of some 83,000 tested, about 20% had one in any assay.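 A percent growth of 40 corresponds to 60% growth inhibition; 0 means no net growth; -100 means all cells died. Active threshold: below 10.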 Active and inactive are the calls of the source.

test system: COLO 205 colon; assay: NCI-60 one-dose screen, 48 h (100 = growth as untreated, 0 = no growth, -100 = all killed); settings: 10 µM unless noted

| Compound | growth |
| --- | --- |
| O=C1/C(=C/c2ccc(Oc3ccccc3)cc2)N=C(c2ccccc2)N1CCc1cccs1 | 107% (inactive) |
| O=C1/C(=C/c2ccc(Cl)cc2)N=C(c2ccccc2)N1CCc1cccs1 | 100% (inactive) |
| COc1ccc(Sc2ccc3[nH]c(=O)nc(N)c3c2)cc1 | 106% (inactive) |
| COc1cc(C(=O)N(C(C)C)C2CCCCC2)cc(OC)c1OC | 105% (inactive) |
| COc1ccc(C2OCC(C)(C)CO2)cc1OC | 113% (inactive) |
| O=C(NCc1ccco1)C1CCN(S(=O)(=O)c2ccc(Cl)cc2)CC1 | 101% (inactive) |
| COc1ccc(-c2csc3c2-n2cccc2C3=O)cc1O | 72.3% (inactive) |
| COC(=O)[C@@H]1CCCN1C(=O)[C@@H]1CCCN1C(=O)[C@@H](Cc1c[nH]c2ccccc12)NC(=S)Nc1cc(C(F)(F)F)cc(C(F)(F)F)c1 | 16.8% (inactive) |
| CCN1C(=O)C2(Nc3ccccc3S2)c2cc(C)ccc21 (configuration not stated) | 97% (inactive) |
| Cc1nc(-c2ccccc2)cc2c(O)c(C(=O)N/N=C/Cc3ccccc3)[nH]c(=O)c12 | 111% (inactive) |
| O=S(=O)(/N=C1C=C/C(=N\S(=O)(=O)c2ccccc2)c2ccccc2\1)c1ccccc1 | 111% (inactive) |
| CCCOC(=O)c1ccc2c(c1)[N+](=O)C(C(=O)c1ccccc1)=C(C(F)(F)F)[N+]2=O | -92.3% (active) |
| CCCN(CCC)c1ccc(/C=C/c2ccc3cc(OCC)ccc3n2)cc1 | 112% (inactive) |
| COc1cccc(C2CC(=O)Nc3cc4c(cc32)CCC4)c1OC (configuration not stated) | 50% (inactive) |
| CC1SC(c2ccc(Cl)cc2)N(CCc2cccs2)C1=O (configuration not stated) | -60.5% (active) |
| O=C(O)c1ccccc1Oc1cc(-c2ccco2)nc(OCCBr)n1 | 109% (inactive) |
| COc1ccccc1/C=C/C(=O)/C=C/c1ccccc1O | -48.6% (active) |
| COc1cc(/C=C/C(=O)C(=Cc2ccc(F)c(F)c2)C(=O)/C=C/c2ccc(O)c(OC)c2)ccc1O | 58.1% (inactive) |
| CC1(C)CC(=O)C2=C(C1)Nc1cc3c(cc1C2c1ccc(F)cc1)OCO3 (configuration not stated) | 117% (inactive) |
| Nc1nc(N)c(C=Nc2ccc(Br)cc2)c(Nc2ccc(Br)cc2)n1 | 117% (inactive) |

| Compound | growth |
| --- | --- |
| COc1cc(/C=C2\C(=O)Nc3ccccc32)cc(OC)c1O | 112% (inactive) |
| Brc1ccccc1Nc1ccc2nnc(-c3ccncc3)n2n1 | 103% (inactive) |
| O=C(Nc1nc2ccccc2[nH]1)C(=O)Nc1nc2ccccc2[nH]1 | 103% (inactive) |
| COc1ccc(C2SC(C)C(=O)N2CCc2cccs2)cc1OC (configuration not stated) | 93.9% (inactive) |
| Oc1ccc(Cl)cc1CNc1nc2ccccc2[nH]1 | 65.1% (inactive) |
| CCOC(=O)c1c(-c2cc(OC)c(OC)c(OC)c2)csc1N | 90.7% (inactive) |
| COc1cc(C2CC(=O)Nc3c2ccc2ccccc32)cc(Br)c1OC (configuration not stated) | -57.5% (active) |
| Cc1ccc(-c2nnc(COc3ccc(-c4nnc(N)s4)cc3)o2)cc1 | 92.8% (inactive) |
| COc1cc(/C=C2\C(=O)N(c3c(Cl)cccc3Cl)c3ccccc32)cc(OC)c1O | 74.8% (inactive) |
| COC(=O)[C@H]1CCCN1C(=O)[C@H]1CCCN1C(=O)[C@@H](Cc1c[nH]c2ccccc12)NC(=S)Nc1cc(C(F)(F)F)cc(C(F)(F)F)c1 | 38.4% (inactive) |
| COc1ncnc2c1ncn2C/C(Br)=C(\Br)CCl | -82.6% (active) |
| COc1cc(CNCCN2C(=O)c3ccc4c5c(ccc(c35)C2=O)C(=O)N(CCNCc2cc(OC)c(OC)c(OC)c2)C4=O)cc(OC)c1OC | -72% (active) |
| O=C1CN2CCC1C/C2=C\c1ccnc2c(Cl)cccc12 (configuration not stated) | 98% (inactive) |
| O=C1OCC2=C1C(c1ccc3c(c1)OCO3)CC(=O)N2c1cccc(Cl)c1 (configuration not stated) | 105% (inactive) |
| Cc1ccc(C2SCC(=O)N2NC(=O)c2[nH]c3ccc(F)cc3c2-c2ccccc2)cc1 (configuration not stated) | 104% (inactive) |
| O=C(Nc1ccccc1)Oc1cccc2cccnc12 | 72.1% (inactive) |
| CCOC(=O)c1sc(NC(=O)CN2CCC(Cc3ccccc3)CC2)nc1C | 97.1% (inactive) |
| CN([N-]C(=O)CC(=O)[N-]N(C)C(=S)c1ccccc1)C(=S)c1ccccc1.[Cu+2] | -83.4% (active) |
| Clc1cccc(Cl)c1Nc1ccc2nnc(-c3ccncc3)n2n1 | 110% (inactive) |

test system: DU-145 prostate; assay: as above; settings: 10 µM unless noted

| Compound | growth |
| --- | --- |
| O=C1/C(=C/c2ccc(Oc3ccccc3)cc2)N=C(c2ccccc2)N1CCc1cccs1 | 98% (inactive) |
| O=C1/C(=C/c2ccc(Cl)cc2)N=C(c2ccccc2)N1CCc1cccs1 | 48.4% (inactive) |
| COc1ccc(Sc2ccc3[nH]c(=O)nc(N)c3c2)cc1 | 108% (inactive) |
| COc1cc(C(=O)N(C(C)C)C2CCCCC2)cc(OC)c1OC | 112% (inactive) |
| COc1ccc(C2OCC(C)(C)CO2)cc1OC | 107% (inactive) |
| O=C(NCc1ccco1)C1CCN(S(=O)(=O)c2ccc(Cl)cc2)CC1 | -18.5% (active) |
| COc1ccc(-c2csc3c2-n2cccc2C3=O)cc1O | -23.5% (active) |
| COC(=O)[C@@H]1CCCN1C(=O)[C@@H]1CCCN1C(=O)[C@@H](Cc1c[nH]c2ccccc12)NC(=S)Nc1cc(C(F)(F)F)cc(C(F)(F)F)c1 | 80.5% (inactive) |
| CCN1C(=O)C2(Nc3ccccc3S2)c2cc(C)ccc21 (configuration not stated) | 101% (inactive) |
| Cc1nc(-c2ccccc2)cc2c(O)c(C(=O)N/N=C/Cc3ccccc3)[nH]c(=O)c12 | 113% (inactive) |
| O=S(=O)(/N=C1C=C/C(=N\S(=O)(=O)c2ccccc2)c2ccccc2\1)c1ccccc1 | 117% (inactive) |
| CCCOC(=O)c1ccc2c(c1)[N+](=O)C(C(=O)c1ccccc1)=C(C(F)(F)F)[N+]2=O | -97.2% (active) |
| CCCN(CCC)c1ccc(/C=C/c2ccc3cc(OCC)ccc3n2)cc1 | 91.6% (inactive) |
| COc1cccc(C2CC(=O)Nc3cc4c(cc32)CCC4)c1OC (configuration not stated) | 51.9% (inactive) |
| O=C(O)c1ccccc1Oc1cc(-c2ccco2)nc(OCCBr)n1 | 104% (inactive) |
| COc1ccccc1/C=C/C(=O)/C=C/c1ccccc1O | -31.2% (active) |
| COc1cc(/C=C/C(=O)C(=Cc2ccc(F)c(F)c2)C(=O)/C=C/c2ccc(O)c(OC)c2)ccc1O | 17.3% (inactive) |
| CC1(C)CC(=O)C2=C(C1)Nc1cc3c(cc1C2c1ccc(F)cc1)OCO3 (configuration not stated) | 117% (inactive) |
| Nc1nc(N)c(C=Nc2ccc(Br)cc2)c(Nc2ccc(Br)cc2)n1 | 107% (inactive) |

| Compound | growth |
| --- | --- |
| COc1cc(/C=C2\C(=O)Nc3ccccc32)cc(OC)c1O | 92.5% (inactive) |
| Brc1ccccc1Nc1ccc2nnc(-c3ccncc3)n2n1 | 113% (inactive) |
| O=C(Nc1nc2ccccc2[nH]1)C(=O)Nc1nc2ccccc2[nH]1 | 114% (inactive) |
| COc1ccc(C2SC(C)C(=O)N2CCc2cccs2)cc1OC (configuration not stated) | 93.3% (inactive) |
| Oc1ccc(Cl)cc1CNc1nc2ccccc2[nH]1 | -50.6% (active) |
| CCOC(=O)c1c(-c2cc(OC)c(OC)c(OC)c2)csc1N | 101% (inactive) |
| COc1cc(C2CC(=O)Nc3c2ccc2ccccc32)cc(Br)c1OC (configuration not stated) | -4.56% (active) |
| Cc1ccc(-c2nnc(COc3ccc(-c4nnc(N)s4)cc3)o2)cc1 | 100% (inactive) |
| COc1cc(/C=C2\C(=O)N(c3c(Cl)cccc3Cl)c3ccccc32)cc(OC)c1O | 36.8% (inactive) |
| COC(=O)[C@H]1CCCN1C(=O)[C@H]1CCCN1C(=O)[C@@H](Cc1c[nH]c2ccccc12)NC(=S)Nc1cc(C(F)(F)F)cc(C(F)(F)F)c1 | 51.7% (inactive) |
| COc1ncnc2c1ncn2C/C(Br)=C(\Br)CCl | 36.8% (inactive) |
| COc1cc(CNCCN2C(=O)c3ccc4c5c(ccc(c35)C2=O)C(=O)N(CCNCc2cc(OC)c(OC)c(OC)c2)C4=O)cc(OC)c1OC | -56.8% (active) |
| O=C1CN2CCC1C/C2=C\c1ccnc2c(Cl)cccc12 (configuration not stated) | 111% (inactive) |
| O=C1OCC2=C1C(c1ccc3c(c1)OCO3)CC(=O)N2c1cccc(Cl)c1 (configuration not stated) | 107% (inactive) |
| Cc1ccc(C2SCC(=O)N2NC(=O)c2[nH]c3ccc(F)cc3c2-c2ccccc2)cc1 (configuration not stated) | 106% (inactive) |
| O=C(Nc1ccccc1)Oc1cccc2cccnc12 | 92.9% (inactive) |
| CCOC(=O)c1sc(NC(=O)CN2CCC(Cc3ccccc3)CC2)nc1C | 102% (inactive) |
| CN([N-]C(=O)CC(=O)[N-]N(C)C(=S)c1ccccc1)C(=S)c1ccccc1.[Cu+2] | -74.1% (active) |
| Clc1cccc(Cl)c1Nc1ccc2nnc(-c3ccncc3)n2n1 | 111% (inactive) |
